The results in this text go back to PubChem BioAssay AID463173 (ICCB-Longwood Screening Facility, Harvard Medical School, 2010).

Screen size: about 52,000 compounds; about 1,700 (3.3%) were called active. The sample holds actives, similar compounds and a random draw of the others, so the mix is not that of the screen. Rule as the data show it: active = survival mostly below about 52% (no sharp cut-off); inactive = mostly above about 56%.

The test system of this assay is Wild type. Description: growth inhibition of S. aureus wild type versus tarO mutant, primary screen, teichoic acid synthesis inhibitors, RN4220, OD600 (AID 463173). The settings on record: S. aureus RN4220 wild type/DeltatarO growth, OD600, 18 h, stronger effect = lower value, screened at 18.75 µg/mL (by protocol).
Take `Cc1cc(C)cc(N(CC(=O)Nc2c(C)cc(C)cc2C)S(=O)(=O)c2c(C)nn(C)c2C)c1`: the survival is -6% (active).

In the case of `CC(CNC(=O)c1cc2cc(S(=O)(=O)N3CCCCC3)ccc2n1C)c1ccccc1` (centres undefined), the survival was 55% (inactive).

Turning to `Cc1ccc(-c2nc(C)c(CCNS(=O)(=O)c3ccccc3F)s2)cc1`, the survival is 67% (inactive).

With `Cc1ccnc(NC(c2ccccc2F)c2ccc3cccnc3c2O)c1` (centres undefined), the survival is -8% (active).

For `Cc1ccc2cccc(NC(=O)c3ccc(-c4ccc(Cl)cc4Cl)o3)c2n1`, the survival was 69% (inactive).

With `O=C(Cc1ccc(F)cc1)NCCc1csc(-c2cccc(F)c2)n1`, the survival was 69% (inactive).

Take `CN(C)c1ccc(C(CNS(=O)(=O)c2ccc(Cl)cc2)N2CCOCC2)cc1` (centres undefined): the survival is 10% (active).

In the case of `CCC(=O)NCc1nc2ccccc2n1Cc1ccccc1`, the survival is 106% (inactive).

For the molecule `Cc1cn(C)c(CC(=O)Nc2cccc(Cl)c2C)c1C(=O)O`, the survival is 124% (inactive).

Consider `COc1cc(NC(=O)c2noc3c2CC(C(C)(C)C)CC3)cc(OC)c1OC` (centres undefined), for which the survival is 68% (inactive).

Regarding `O=S(=O)(c1ccc(Cl)cc1)c1nc(-c2ccccc2Br)oc1NCc1ccccc1`, the survival is 96% (inactive).

Take `Cc1ccc(C)c(N2CCN(S(=O)(=O)c3cn(C)c(C)n3)CC2)c1`: the survival was 68% (inactive).

As for `Cc1ccc(C)c(NC(=O)c2nc(S(=O)(=O)Cc3ccc(F)cc3)ncc2Cl)c1`, the survival was 109% (inactive).

Regarding `COc1ccc(CCNC(=O)c2ccc3c(c2)nc2n3CCOC2)cc1OC`, the survival was -4% (active).

Turning to `Brc1ccc(-c2nc(N3CCN(c4ccccc4)CC3)c3ccccc3n2)cc1`, the survival is 127% (inactive).

`COc1ccc(N2CCN(c3nc(-c4ccccc4F)nc4ccccc34)CC2)cc1`: the survival is 92% (inactive).

For the molecule `O=S1(=O)c2ccccc2N(Cc2cccc(Cl)c2)c2ccccc21`, the survival was -2% (active).

In the case of `Cc1ccc(CCNC(=O)c2cc3c(s2)-c2c(C)cccc2OC3)cc1`, the survival is 88% (inactive).

For `CCCCOc1ccc(C(=O)Nc2sc3c(c2C(=O)OCC)CCCCC3)cc1`, the survival is 38% (inactive).

`O=C(NCCc1ccccc1Cl)C1CCN(c2nc3ccccc3nc2C(F)(F)F)CC1`: the survival is 10% (active).

On to `CC1CCCN(S(=O)(=O)c2cc3c4c(c2)CC(=O)N4CCC3)C1` (centres undefined), for which the survival is 81% (inactive).

Consider `CCc1c(CN2CCN(c3cccc(C)c3)C(C)C2)csc1C` (centres undefined), for which the survival is 94% (inactive).

`COc1ccccc1C(=O)Nc1c(C(=O)c2ccccc2)oc2ccccc12`: the survival was -3% (active).

For the molecule `Cc1c(C(=O)NCc2ccccc2Br)oc2c1-c1[nH]ncc1CC2`, the survival was 82% (inactive).

With `CCOC(=O)c1noc2ncn(CC(=O)Nc3cc(Cl)ccc3OC)c(=O)c12`, the survival is 76% (inactive).

For the molecule `O=C(NCC12CC3CC(CC(C3)C1)C2)c1cc2nc(-c3ccccc3)cc(C(F)(F)F)n2n1`, the survival is -12% (active).

In the case of `NC(=O)CSc1ncc2c(n1)-c1ccccc1N(Cc1cccc(F)c1)S2(=O)=O`, the survival is 73% (inactive).

In the case of `CC(=O)Oc1cn(C(C)=O)c2ccccc12`, the survival was 84% (inactive).

As for `Cc1ccc2nc(NN)nc(-c3ccccc3)c2c1`, the survival is 100% (inactive).

Turning to `CCOc1ccc(-c2cc(NC(=O)Nc3ccccc3Cl)c(C(=O)OC)s2)cc1`, the survival was 50% (inactive).

`Cc1ccccc1SCC(=O)O`: the survival is 106% (inactive).

For the molecule `CCOC(=O)C1CCCN(C(=O)c2nn(-c3ccc(OC)cc3)c(=O)c3c2c2ccccc2n3C)C1` (centres undefined), the survival was 125% (inactive).

As to `O=C(NCCc1ccc(Cl)cc1)c1ccc(CS(=O)Cc2ccccc2Cl)o1` (centres undefined), the survival is 62% (inactive).

With `COc1ccccc1N1CCN(Cc2nnc(-c3ccccc3C)o2)CC1`, the survival was 82% (inactive).

For the molecule `O=C(NCc1ccc(F)cc1)C(=O)NCC(c1ccc2c(c1)OCO2)N1CCOCC1` (centres undefined), the survival was 88% (inactive).

As to `CCCN(CCC)C(=O)CSc1nnc2cc(C)c3ccccc3n12`, the survival was 84% (inactive).

Consider `CCc1nn2c(-c3ccccc3OC)ccnc2c1-c1ccc(F)cc1`, for which the survival was -11% (active).

As for `CCCCCOc1ccc(Cn2c(=O)oc3ccccc32)cc1`, the survival is 120% (inactive).

With `CC1=C(C(=O)Nc2ccccc2)C(c2ccncc2)n2nc(SCc3ccccc3F)nc2N1` (centres undefined), the survival was 106% (inactive).

`COc1cccc(/C=C(\C#N)c2nc3ccc(C)cc3[nH]2)c1`: the survival is 53% (inactive).

As for `O=C(Nc1ccccc1Cl)c1ccc(F)c(S(=O)(=O)NCc2ccc(Cl)c(Cl)c2)c1`, the survival is 69% (inactive).

On to `CCNC(=O)C1CCN(c2nc3ccccc3nc2C(F)(F)F)CC1`, for which the survival is 148% (inactive).

`CCCSc1nc2sc3c(c2c(=O)n1-c1ccccc1)CCC(C)C3` (centres undefined): the survival was 1% (active).

On to `Cc1ccc(-c2nn(-c3ccc(F)cc3F)c3c2cnc2ccc(F)cc23)cc1`, for which the survival is 65% (inactive).

Turning to `CCCN1CCN(CCCNC(=O)c2ccc3c(c2)sc2nc(-c4ccc(C)cc4)cn23)CC1`, the survival is 20% (inactive).

In the case of `Cc1cc[n+](CC(=O)N2CCCCC2)cc1`, the survival is 116% (inactive).

Consider `COc1ccc(Cl)cc1N=C1NC(=O)CC(C(=O)Nc2ccccc2C(F)(F)F)S1` (centres undefined), for which the survival is 71% (inactive).

Consider `Cc1c(C(=O)OC(C)C)sc(NC(=O)C2c3ccccc3Oc3ccccc32)c1C(=O)OC(C)C`, for which the survival is 87% (inactive).

On to `COC(=O)c1c(NC(=O)CCCOc2ccc(C)cc2)sc2c1CCCC2`, for which the survival is 3% (active).

As for `Cc1ccc(N2CCN(S(=O)(=O)c3nnc(NC(=O)c4ccc(C(C)C)cc4)s3)CC2)cc1`, the survival was 82% (inactive).

Consider `Cc1nc2nc(C)c(NS(=O)(=O)c3ccc(F)cc3)c(=O)n2[nH]1`, for which the survival is 81% (inactive).

On to `CCN(CC)S(=O)(=O)c1ccc(C(=O)NCCSc2c(-c3ccc(OC)cc3)[nH]c3ccccc23)cc1`, for which the survival is 124% (inactive).

`Cc1ccccc1NC(=O)C(=O)NCC1(c2ccccc2)CCCC1`: the survival is 94% (inactive).

`O=C1CCCc2cc(S(=O)(=O)NCC3CCC(C(=O)NCc4ccc(F)cc4)CC3)ccc2N1` (centres undefined): the survival was 93% (inactive).

Take `CC(C)c1ccc(Nc2c(-c3ccsc3)nc3ccc(Cl)cn23)cc1`: the survival was 95% (inactive).

In the case of `O=S(=O)(c1ccccc1)c1nc(-c2ccc(Cl)cc2Cl)oc1N1CCCCC1`, the survival is 57% (inactive).

On to `CCOC(=O)C1CCCN(c2c(C(=O)c3ccc(C)cc3)cnc3ccc(OCC)cc23)C1` (centres undefined), for which the survival is 2% (active).

With `CCOc1ccc(C(=O)NCCSc2c(C)[nH]c3ccccc23)cc1OCC`, the survival was 86% (inactive).

As to `Clc1ccc(-c2nnn3c2nc(NC2CCCCC2)c2ccccc23)cc1`, the survival is 57% (inactive).

Consider `Cc1ccc(OC(=O)c2cc(-c3ccc(Cl)cc3)on2)c(C)c1`, for which the survival was 93% (inactive).

With `CC(C)(C)c1ccc(S(=O)(=O)N2CCC(c3ccncc3)CC2)cc1`, the survival is 120% (inactive).

Consider `COC(=O)c1cc2occc2n1Cc1cccc(C)c1`, for which the survival was -1% (active).

`COc1ccc(CNC(=O)CCC2N=C3c4ccccc4N=C(SCc4ccc(F)cc4)N3C2=O)cc1` (centres undefined): the survival was 82% (inactive).

`Cc1cccc(-c2nc(CCNC(=O)Cc3ccc(F)cc3)cs2)c1`: the survival is 14% (active).

On to `Cc1cccn2c(=O)cc(CSc3nnc(NC(=O)COc4ccccc4)s3)nc12`, for which the survival was 71% (inactive).

For the molecule `CCOC(=O)CCc1c(C)nc2cc(-c3cc(OC)cc(OC)c3)[nH]n2c1=O`, the survival is 74% (inactive).

With `O=C(CSc1n[nH]c(-c2ccccc2Cl)n1)NCCc1ccccc1`, the survival is 72% (inactive).

As for `COc1cccc(-c2cc(C(F)(F)F)nc(-n3nc(C)c(Br)c3C)n2)c1`, the survival is 80% (inactive).

As for `Cc1ccc(C)c(N2CCN(C(=O)c3ccc(NC(=O)c4nsc5ccccc45)cc3)CC2)c1`, the survival is 63% (inactive).

As to `O=C(CSC1=Nc2ccccc2N=C(c2ccc(F)cc2)C1)NCc1ccc(F)cc1`, the survival is 83% (inactive).

Take `Cc1ccccc1CSc1cn(CCNC(=O)c2cccs2)c2ccccc12`: the survival was 79% (inactive).

In the case of `Cc1ccc(N2C(=O)CS(=O)(=O)C23C(=O)N(Cc2cccc(F)c2)c2ccccc23)cc1Cl` (centres undefined), the survival is 75% (inactive).

Consider `O=C(NCc1ccccc1)C(=O)NCC(c1ccco1)S(=O)(=O)c1ccccc1` (centres undefined), for which the survival is 67% (inactive).

`CCCOc1ccc(CNC(=O)C2CCN(c3nc4ccccc4nc3C(F)(F)F)CC2)cc1`: the survival is 59% (inactive).

With `COc1ccc(N2CC(NC(=O)c3cc4ccccc4o3)CC2=O)cc1OC` (centres undefined), the survival is 70% (inactive).

With `Cc1ccc(Sc2ccc(N3CCCC(C(=O)Nc4ccc(F)cc4)C3)nn2)cc1` (centres undefined), the survival is 60% (inactive).

Take `CCc1ccc(NC(=O)c2ccc(CN3CC(=O)N4CCCCC4C3=O)cc2)cc1` (centres undefined): the survival is 87% (inactive).

For `Cc1ccccc1CN1CCc2nc(N3CCN(c4ccccn4)CC3)ncc2C1`, the survival was 71% (inactive).

Consider `COc1ccc2c(c1)Cc1sc(NC(=O)c3cccc(C)c3)nc1-2`, for which the survival was 7% (active).

`Cc1ccc(Cl)cc1N1CCN(c2nc3ccc(C(=O)c4ccccc4)cc3n3cnnc23)CC1`: the survival was -6% (active).

`CCc1ccc(S(=O)(=O)Nc2ccc3oc(C)c(C(=O)OCCOC)c3c2)cc1`: the survival is 60% (inactive).

Take `O=C(Nc1ccc(C(=O)N2CCN(c3ccccc3)CC2)cc1)c1nsc2ccccc12`: the survival was -3% (active).

As for `COc1cccc(-c2ccc3c(N)c(C(=O)c4ccc(Cl)cc4)sc3n2)c1`, the survival was 39% (inactive).

For the molecule `CCOC(=O)c1cc(S(=O)(=O)Nc2ccc(OC(F)(F)F)cc2)[nH]n1`, the survival was 87% (inactive).

For the molecule `CC(=O)C1=C(c2ccc(C)cc2)N(C(C)=O)n2c(nnc2-c2ccccc2)S1`, the survival is 134% (inactive).

As to `Cc1ccc(S(=O)(=O)c2nc(-c3ccccc3Cl)oc2N2CCCCCC2)cc1`, the survival was 20% (inactive).

For the molecule `Cc1ccc(C)c(Cn2c(=O)cc(C)c3c(C)nn(C)c32)c1`, the survival is 63% (inactive).

As for `COc1ccc(S(=O)(=O)n2nc(C)c(S(=O)(=O)N3CCCCCC3)c2C)cc1OC`, the survival was 1% (active).

`COc1ccccc1CCNC(=O)Cn1ccc2cc(S(=O)(=O)N3CCCCC3)ccc21`: the survival was 87% (inactive).
